AmpC nodet inh: inhibitors of E. coli AmpC beta-lactamase without detergent; AmpC nitrocefin hydrolysis, absorbance 480 nm, no detergent; Potency, µM (highest dose often 28.7 µM); 71,000 compounds, 1.8% hits
Target sequence (P00811 whole entry, looked up): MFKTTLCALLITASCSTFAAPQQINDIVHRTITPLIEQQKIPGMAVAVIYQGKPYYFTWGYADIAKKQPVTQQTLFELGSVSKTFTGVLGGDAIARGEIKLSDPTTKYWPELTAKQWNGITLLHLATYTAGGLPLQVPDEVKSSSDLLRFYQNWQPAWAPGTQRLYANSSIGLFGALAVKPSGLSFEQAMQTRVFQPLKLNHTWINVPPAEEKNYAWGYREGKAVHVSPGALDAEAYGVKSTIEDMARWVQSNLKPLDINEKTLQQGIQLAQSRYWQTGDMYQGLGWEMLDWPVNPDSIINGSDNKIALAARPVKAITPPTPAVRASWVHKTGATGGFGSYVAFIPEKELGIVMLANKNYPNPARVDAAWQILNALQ
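Enzyme, pH 7.0 phosphate. Compound titrations were pre-incubated with AmpC for 15 min at room temperature before nitrocefin (stock 800 uM) addition; product formation was recorded at 480 nm every 20 s for 4 min.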
Anthrax LT inh: blocks cellular internalization of anthrax lethal toxin; Cells, anthrax lethal toxin internalization, FRET ratio (460/530); 70,000 compounds, 0.67% hits; Potency, µM (series often up to 40 µM), hits mostly inhibitors; AID 912; also: nearly all actives have a fitted effect of over 50% in size
AmpC inh det: AmpC beta-lactamase inhibition, detergent assay; 71,000 compounds, 0.09% hits; P00811; Potency, µM (highest dose often 28.7 µM); purified AmpC, nitrocefin hydrolysis with detergent; active = well fitted curve in the direction sought with a large enough effect; inconclusive = small, poorly fitted or top-dose-only effect
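E. coli AmpC (5.3 nM) in 20 mM phosphate pH 7.0 with 0.01% Triton X-100, preincubated 15 min RT with compound; nitrocefin (2 uL of 800 uM stock) hydrolysis followed by 480 nm absorbance every 20 s over 4 min.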
SmPrx2 inh: inhibitors of Schistosoma mansoni peroxiredoxin 2 | 65,000 compounds, 0.07% hits | Potency, µM | AID 448 | S. mansoni Prx2 activity coupled to TGR/GSH (TGR is thioredoxin glutathione reductase), NADPH fluorescence loss, qHTS
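qHTS, coupled TGR/Prx2 format; 15 min compound preincubation at RT; reaction started with H2O2 (2.5 mM aliquot); kinetic NADPH fluorescence decrease, ex 365/em 450 nm.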
Each line names hits and unclear results; the compound was inactive in the other large screens; [ ] = another dose, or the depositor's remark. Rows were chosen to be rich in hits. Some 2.4% of all compounds tested hit in one or more screens of this group. Unless noted, calls follow the shape of the full dose curve.

O=C(O)c1cc2ccccc2c(S(=O)(=O)O)c1O	none
COC(=O)CS(=O)(=O)c1nnc([C@H](Cc2ccccc2)NC(=O)OC(C)(C)C)o1	AmpC nodet inh inconclusive, AmpC inh det 4µM, SmPrx2 inh inconclusive (no result: Anthrax LT inh)
CN1CCC(=C2c3ccccc3C=Cc3ccccc32)CC1	Anthrax LT inh 7.9µM
COCCNC(=O)c1ccc(CS(=O)(=O)c2c(Cl)cccc2Cl)o1	none
CC(C)[C@H](CO)Nc1nc(Nc2cccc(Cl)c2)c2ncn(C(C)C)c2n1	Anthrax LT inh 12.6µM
CC(=O)N1CSCC1C(=O)N1CCN(c2ccc(N3CCOCC3)nn2)CC1 (stereo not drawn)	AmpC nodet inh 2µM[single pt active] (no result: SmPrx2 inh)
C[C@H]1C(=O)O[C@H]2CCN3CC=C(COC(=O)[C@](C)(O)[C@@]1(C)O)[C@H]23	none
COc1ccc(-c2cc(-c3ccccc3O)[nH]n2)cc1OC	Anthrax LT inh 13µM (no result: SmPrx2 inh)
CCC(C)NC(=O)CC1Oc2ccc(C)cc2NC1=O (stereo not drawn)	AmpC nodet inh 4µM[single pt active]
CCC(C)NC(=O)CCC(=O)Nc1ccc2nc(N3CCOCC3)cc(C)c2c1 (stereo not drawn)	none
OC[C@@H]1O[C@@H](n2cnc3c(NCCc4ccccc4)ncnc32)[C@@H](O)[C@H]1O	Anthrax LT inh inconclusive
CC1CCCCN1CCNC(=O)c1cc2c(=O)n(C)c3ccccc3c2n1C (stereo not drawn)	Anthrax LT inh 2.5µM
O=C(CSCc1ccc(Cl)cc1)c1ccco1	AmpC nodet inh 10µM[single pt active]
CN(CCNC(=O)c1cc2c(=O)n(C)c3ccccc3c2n1C)Cc1ccccc1	Anthrax LT inh 3.16µM
O=C(C1CC(c2ccc(F)cc2)=NO1)N1CCCCC1 (stereo not drawn)	none
C=C(C)[C@H]1[C@H]2OC(=O)[C@@H]1[C@]1(O)C[C@H]3O[C@]34C(=O)O[C@H]2[C@]14C	none
Cc1noc(C)c1-c1cc(NCCN2CCOCC2)ncn1	Anthrax LT inh inconclusive
Cc1cccc(-c2nc3ccccc3c3nncn23)c1	none (no result: SmPrx2 inh)
CC1CCN(c2nncc3ccccc23)CC1	none
N#Cc1nc(-c2ccccc2F)oc1N1CCCC1	none
COc1ccc(CCNC(=O)CSc2nc(N)c(C#N)c(-c3cccs3)c2C#N)cc1OC	Anthrax LT inh inconclusive
CCOC(=O)C1CCCN(c2c(NCCc3ccc(S(N)(=O)=O)cc3)c(=O)c2=O)C1 (stereo not drawn)	AmpC nodet inh 4µM[single pt active]
CCOC(=O)C1CCCN(c2c(NCCN(C)Cc3ccccc3)c(=O)c2=O)C1 (stereo not drawn)	AmpC nodet inh 4µM[single pt active]
Cc1ccccc1OCc1nc(-c2ccc(NC(=O)c3ccco3)cc2)no1	Anthrax LT inh inconclusive
CC(=O)OC(C(=O)c1ccccc1)c1ccccc1 (stereo not drawn)	none (no result: SmPrx2 inh)
Cc1ccc(S(=O)(=O)C2(C(=O)Nc3cccc(F)c3)CC2)cc1	AmpC nodet inh 4µM[single pt active]
O=C(NCc1ccco1)c1cc2c(s1)CSC2	none (no result: SmPrx2 inh)
COC(=O)CCCC(=O)O	none
COCCCNC(=O)Cn1ncc2c(=O)oc3ccccc3c21	none
CCOC(=O)c1cc2ccc(OC(=O)c3ccco3)cc2oc1=O	Anthrax LT inh inconclusive
NC(=NCc1ccc(Cl)c(Cl)c1)NC(=O)c1nc(Cl)c(N)nc1N	AmpC nodet inh 12.6µM[single pt active], Anthrax LT inh inconclusive
COc1ccccc1OCc1nnc(SCC(=O)c2cc(Cl)ccc2OC)o1	Anthrax LT inh 12.6µM
COc1ccc(CCNC(=O)CSc2ncnc3c2oc2ccccc23)cc1OC	none
CC1(C)[C@@H]2CC[C@@](C)(C2)[C@H]1OC(=O)c1ccccc1C(=O)O	none
CCOc1ccc2nc(NC(=O)CN3CCC(n4nnc5cc(F)ccc54)CC3)sc2c1	Anthrax LT inh 12.6µM
C/C(=N/O)[C@@H]1C[C@H](CC(=O)O)C1(C)C	none
CN1/C(=C/C(=O)c2nc(S(C)(=O)=O)ncc2Cl)C(C)(C)c2ccccc21	Anthrax LT inh 13µM
O=C(NCc1ccc2c(c1)OCO2)c1ccc(CS(=O)(=O)c2ccc(Br)cc2)o1	AmpC nodet inh 4µM[single pt active], Anthrax LT inh inconclusive
CCCCCCCCCCCCC/C=C\[C@H](O)[C@H](N)CO	none
O=C(Oc1cc2oc(=O)c3c(c2cc1Cl)CCCC3)c1ccco1	Anthrax LT inh inconclusive, SmPrx2 inh 19
CCC(Cl)CC(Cl)C(Cl)C(Cl)C(Cl)C(C)Cl (stereo not drawn)	Anthrax LT inh 2.51µM (no result: SmPrx2 inh)
CCC(=O)c1ccc(OCC(O)CN2CCOCC2)cc1 (stereo not drawn)	none
Cc1noc(C)c1S(=O)(=O)N(CC(=O)N1CCn2c1nc1ccccc12)c1ccc(C(C)C)cc1	AmpC nodet inh 4µM[single pt active], Anthrax LT inh inconclusive
COc1cccc(NC(=O)c2oc3ccccc3c2NC(=O)C(C)(C)C)c1	Anthrax LT inh 13µM
Cc1ccc(-n2nc(C)c3c(-c4cccs4)c(C#N)c(N)nc32)cc1	Anthrax LT inh inconclusive
O=C(Cn1ncc2c(=O)oc3ccccc3c21)NCCCN1CCCC1=O	AmpC nodet inh 3.98µM[single pt active]
CC[C@H]1[C@@H]2C[C@@H]3[C@@H]4N(C)c5ccccc5[C@@]45C[C@@H]([C@H]2[C@@H]5O)N3[C@@H]1O	Anthrax LT inh inconclusive
O=C(Cn1cc(C(=O)c2cccs2)c2ccccc21)NCc1ccc2c(c1)OCO2	AmpC nodet inh 2µM[single pt active], Anthrax LT inh inconclusive
CC(C)COC(=O)c1ccccc1C(=O)OCC(C)C	Anthrax LT inh inconclusive (no result: SmPrx2 inh)
O=c1ccn([C@H]2O[C@H](CO)[C@@H](O)[C@@H]2O)c(=O)[nH]1	Anthrax LT inh inconclusive
COc1ccccc1N1CCN(c2cc(=O)n(-c3ccc(Cl)cc3)c(=O)[nH]2)CC1	none
C=CCc1cccc(C2C(C)CCC3C(=O)N4C(Cc5c([nH]c6ccccc56)C4c4cc(OC)c(OC)c(OC)c4)C(=O)N32)c1 (stereo not drawn)	none (no result: AmpC nodet inh, AmpC inh det, SmPrx2 inh)
Cc1cc(N2CCN(C)CC2)nc2ccc(NC(=O)c3ccc4c(c3)OCO4)cc12	Anthrax LT inh inconclusive
Cc1cccc(NC(=O)C2CCN(S(=O)(=O)c3cccc4nsnc34)CC2)n1	none
CCOC(=O)CC1=NS(=O)(=O)c2ccccc2N1	none
CCCCOC(=O)Nc1ccc(S(=O)(=O)Nc2cc(C)nc(C)n2)cc1	AmpC nodet inh 3.16µM[single pt active], Anthrax LT inh inconclusive
Cc1nc2ccccc2c2oc(C(=O)N3CCN(C(=O)c4ccco4)CC3)cc12	none
CCn1ncc(C2=NOC(C(=O)Nc3c(C)n(C)n(-c4ccccc4)c3=O)C2)c1C (stereo not drawn)	AmpC nodet inh 3.98µM[single pt active]
CCOC(=O)CN1C2=NCCN2c2ccccc21	none
c1ccc(CCNc2ccc3nncn3n2)cc1	AmpC nodet inh 3.16µM[single pt active]
C[C@@]12CC[C@H](O[C@@H]3O[C@H](CO)[C@@H](O)[C@H](O)[C@@H]3O)C[C@@H]1CC[C@H]1[C@H]2CC[C@@]2(C)[C@@H](C3=CCOC3=O)CC[C@]12O	none
COc1cc2c(C)nc3onc(-c4ccccc4)c3c2cc1OC	Anthrax LT inh 1µM
COc1ccc(OC)c(C2CC(=O)c3c([nH]c(C(=O)OC(C)C)c3C)C2)c1 (stereo not drawn)	AmpC nodet inh 2.5µM[single pt active], Anthrax LT inh inconclusive
[CH3][Hg][Cl]	Anthrax LT inh inconclusive (no result: SmPrx2 inh)
O=c1c(O)c(-c2cc(O)c(O)c(O)c2)oc2cc(O)cc(O)c12	AmpC nodet inh 10µM, Anthrax LT inh inconclusive
COc1ccc(NC(=O)N2c3ccccc3CC2C)cc1OC (stereo not drawn)	none
O=C(/C=C/N1CCOCC1)c1ccc(-c2ccccc2)cc1	AmpC nodet inh 12.6µM, Anthrax LT inh inconclusive (no result: SmPrx2 inh)
C=C(C)c1ccccc1 (tested in a mixture with another compound)	none
